Source: PubChem
HCV inh = blocks hepatitis C virus; Huh7.5.1 HCVcc-Cre infection, luciferase reporter, 44 h; actives 3.4% (n = 340,000); Potency, µM (series often up to 41.8 µM), usual class: inhibitors; active = well fitted inhibition curve with a large enough effect; inconclusive = small, poorly fitted or top-dose-only effect, or another doubt; inactive = no such curve, though single readings can be large or run the other way
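Whole-lifecycle infectious HCVcc-Cre system; cells 1,000/well, compound then virus (~0.5 moi) added 4 h after plating, 44 h culture. Luciferase read 15 sec following 15 min substrate incubation, room temp.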
VACV mCherry inh = vaccinia inhibition (mCherry reporter). Vaccinia virus mCherry reporter infection, fluorescence. Potency, µM (series often up to 36.5 µM), most hits filed as inhibitors. actives 0.63% (n = 310,000); calls by dose curve; tested in A549 cells; also: nearly all actives have a fitted effect of over 35% in size
VACV Venus inh = vaccinia inhibition (Venus reporter); Vaccinia virus Venus reporter expression, fluorescence; Potency, µM (doses to about 36.5 µM), hits mostly inhibitors; actives 0.46% (n = 330,000); calls by dose curve; tested in A549 cells; also: nearly all actives have a fitted effect of over 30% in size
Each line names hits and unclear results; the compound was inactive in the other large screens. Only some compounds are listed: those with a hit (about 3.3% of all), similar ones and a draw of the others.

C/C(=N\Nc1cc(C)nc(-c2ccccc2O)n1)c1ccccc1	HCV inh inconclusive, VACV mCherry inh inconclusive
O=C(C[n+]1ccccc1Br)c1ccc(Cl)cc1	none (no result: HCV inh)
CCOc1ccc(Br)cc1/C=N/O	HCV inh 8.9µM
COc1c(Cl)cc(Cl)cc1/C=C/C(=O)c1ccc(NC(=O)c2cccs2)cc1	HCV inh 14µM, VACV mCherry inh 11µM, VACV Venus inh 10µM
CC1O[C@@H](OC2CC(O)[C@@]3(CO)C4C(O)C[C@@]5(C)C(C6=CC(=O)OC6)CC[C@]5(O)C4CC[C@]3(O)C2)C(O)C(O)C1O (stereo not given in full)	VACV mCherry inh 0.32µM, VACV Venus inh 0.28µM (no result: HCV inh)
COc1ccc(C(=O)CSc2nnc(C3CCCCC3)n2N)c(OC)c1	HCV inh 10µM (no result: VACV mCherry inh)
COc1ccccc1-c1nnc2n1N=C(C(C)(C)C)CS2	none (no result: VACV mCherry inh, VACV Venus inh)
CC1(C)N=C(SCc2ccc(F)cc2)c2ccccc2N1	none (no result: HCV inh)
Cc1cc(C(=O)N2CCOc3ccc(CN4CCC(Oc5cccnc5)CC4)cc3C2)c(C)o1	none (no result: HCV inh)
CCN(CC)C(=O)[C@H]1C[C@H](CC(=O)NCCCN(C)C)C(=O)N2CCc3c([nH]c4ccc(Cl)cc34)[C@]12C	HCV inh inconclusive, VACV Venus inh inconclusive
CCc1cc(/C(Cc2ccccn2)=N\O)c(O)cc1O	HCV inh 22µM (no result: VACV mCherry inh, VACV Venus inh)
CCc1c(C)nc2ncnn2c1NCCc1ccccc1	HCV inh 28µM (no result: VACV mCherry inh, VACV Venus inh)
COc1ccccc1-c1nc(C#N)c(N2CCN(c3ccccc3)CC2)o1	none (no result: VACV mCherry inh)
CSCCC(C)N1CCC(Oc2ccc(C(=O)N3CCCC3)cc2)CC1 (stereo not given)	none (no result: HCV inh)
Clc1cc2nc3ccccn3c2cc1Cl	HCV inh 25µM (no result: VACV mCherry inh)
Cc1nn(Cc2cccc(F)c2)c(C)c1NC(=O)c1c([N+](=O)[O-])c(C)nn1C	none
CC(C)CCN(C(=O)c1ccncc1)c1c(N)n(Cc2ccccc2)c(=O)[nH]c1=O	none (no result: VACV mCherry inh, VACV Venus inh)
COc1ccc(CC(=O)Nc2nc(C)cs2)cc1	none
Cc1ccc(/C=N/NC(=O)Cc2ccc(Cl)cc2)c(O)c1	HCV inh inconclusive, VACV mCherry inh 22µM, VACV Venus inh inconclusive
CCc1ccc(-c2nc(CN3CCC(C(=O)NCCN(CC)c4ccccc4)CC3)c(C)o2)cc1	HCV inh inconclusive
COc1ccc(C(=O)OCCc2sc[n+](CC(=O)c3ccccc3)c2C)cc1	HCV inh inconclusive
COc1ccc(NC(=O)c2c(-c3ccccc3)c(-c3ccccc3)nn(C)c2=O)c(OC)c1	none (no result: HCV inh)
FC(F)(F)c1cccc(-c2nnn3c2nc(NC2CCCCC2)c2ccccc23)c1	none (no result: HCV inh)
CCOC(=O)c1sc(NC(=O)CN2CCCC2)c(C(=O)OCC)c1C	none
Cc1[nH]n2c(=O)cc(-c3ccc([N+](=O)[O-])cc3)nc2c1-c1ccccc1	HCV inh 10µM
Cc1cc(C)nc(NC(=NCCc2c[nH]c3ccccc23)NC(=O)Nc2ccc(Cl)cc2)n1	HCV inh 11µM, VACV mCherry inh inconclusive, VACV Venus inh inconclusive
C/C(=N\NC(=S)NC(C)C)c1ccc(Cl)s1	HCV inh 6.31µM
COc1cc(=O)n2c(c1C(=O)NCc1ccco1)CCN(Cc1ccc3nsnc3c1)CC2	none (no result: HCV inh)
CCOC(=O)N1CCN(c2ncnc3c2oc2nc(C(C)C)c4c(c23)CCC4)CC1	none (no result: VACV mCherry inh, VACV Venus inh)
CN(CCOc1ccccc1)CC(=O)Nc1cccc(C#N)c1	none
Cc1cccc(-c2nc(C#N)c(N3CCCCCC3)o2)c1	HCV inh 25µM
COc1ccc(N(CC(=O)NC2CC3CCC2C3)S(=O)(=O)c2ccc(C)c([N+](=O)[O-])c2)cc1 (stereo not given)	HCV inh 2.82µM, VACV mCherry inh inconclusive
c1cc2c(cc1Cn1cnnn1)OCO2	none
Cc1ccc(NC(=O)C(OC(=O)c2cnc(C)cn2)c2ccccc2)c([N+](=O)[O-])c1 (stereo not given)	none
O=C(Cc1coc2ccc3ccccc3c12)Nc1nnc(C2CC2)s1	HCV inh inconclusive, VACV mCherry inh 13µM
C/C(N)=C(/C#N)C(=O)COC(=O)c1cc(-c2ccc(Br)cc2)nc2ccccc12	HCV inh 10µM, VACV mCherry inh inconclusive, VACV Venus inh inconclusive
CCN(Cc1ccccc1)S(=O)(=O)c1ccc(C(=O)N(CCCN(C)C)c2nc3cc4c(cc3s2)OCCO4)cc1	HCV inh 11.2µM, VACV Venus inh inconclusive
CO[C@H]1[C@H](NC(=O)c2ccco2)c2ccccc2C12CCN(Cc1cnn(-c3ccccc3)c1)CC2	none (no result: HCV inh)
Cn1c(=O)c2c(SCc3ccccn3)nc(CC(C)(C)C)nc2n(C)c1=O	HCV inh inconclusive
CC(=O)c1cn(CCOc2ccc(F)cc2)c2ccccc12	HCV inh 12.6µM (no result: VACV mCherry inh, VACV Venus inh)
NC(=O)c1ccc(NC(=O)COC(=O)c2cc([N+](=O)[O-])ccc2N2CCOCC2)cc1	HCV inh inconclusive
Cc1cccc(-n2c(=O)c3ccccc3n(Cc3ccccc3)c2=O)c1	none (no result: HCV inh)
CCc1ccc(NC(=O)C2=CC(c3ccc(OC)c(OC)c3)=NS(=O)(=O)N2C)cc1	HCV inh 5.6µM
CCC(=O)NN1CCc2cc3ccc(C)cc3nc21	none
O=C(COc1ccccc1[N+](=O)[O-])Nc1ccc(N2CCN(C(=O)c3cccs3)CC2)cc1	HCV inh 6.3µM
COc1ccc(-c2c(-c3cc(OC)cc(OC)c3)n(C)c3ccc(-c4cnc(N)nc4)cc23)cc1	VACV Venus inh inconclusive
Cc1ccc(O)c(/C=N/NC(=O)c2[nH]ncc2Br)c1	HCV inh inconclusive
CCOc1ccc(/C=N/Nc2ccccn2)cc1OC	none
Cc1ccc(S(=O)(=O)/N=C2\C=C(Nc3cccc(C(=O)O)c3)C(=O)c3ccccc32)cc1	VACV mCherry inh inconclusive
CCN=c1scc(-c2ccccc2)n1/N=C/c1ccccn1	HCV inh inconclusive, VACV mCherry inh 5.6µM
O=C(c1cc(-c2ccccc2)nn1-c1ccccc1)N1CCN(S(=O)(=O)c2c(F)cccc2F)CC1	HCV inh 12.6µM
NC(=O)c1ccsc1NC(=O)CSc1n[nH]c(N)n1	none
O=C(CSc1nnc(-c2ccc(O)cc2)n1Cc1ccco1)c1cccs1	none (no result: VACV mCherry inh, VACV Venus inh)
COc1cnc(-c2ccccn2)nc1NC(C)C	HCV inh inconclusive, VACV mCherry inh 4.47µM, VACV Venus inh inconclusive
CC1CC2C(C(O)CC3(C)C2CCC3(O)C(=O)CO)C2(C)C=CC(=O)C=C12 (stereo not given)	none
O=C(c1ccc(S(=O)(=O)N2CCCCCC2)cc1)N1CCN(c2ccccc2F)CC1	HCV inh inconclusive
Nc1c(C(=O)NCCc2ccccc2)sc2nc(N3CCOCC3)c3c(c12)CCCC3	HCV inh inconclusive, VACV mCherry inh inconclusive
CCN(CC)C(=O)c1sc2c(c1C)c(=O)n(-c1ccccc1)c(=O)n2Cc1c(C)cc(C)cc1C	none (no result: HCV inh)
O=C(Cc1ccc(NC(=O)N2CCCCc3ccccc32)cc1)NCc1cccc(Br)c1	none (no result: HCV inh)
CC(C)C(=O)Nc1ccc(COc2ccccc2CN(Cc2ccccc2)C(=O)OC(C)(C)C)cc1	VACV mCherry inh inconclusive
O=[N+]([O-])c1ccc(N/N=C/C=C/c2ccco2)cc1	none (no result: VACV mCherry inh, VACV Venus inh)
CC1CCN(S(=O)(=O)c2c[nH]c(=O)[nH]c2=O)CC1	HCV inh 10µM
OCCCNCc1cccc2ccccc12	VACV Venus inh inconclusive (no result: VACV mCherry inh)
COc1ccc2[nH]cc(CCN=C(NC(=O)c3cccc(Cl)c3)Nc3nc(C)cc(C)n3)c2c1	none (no result: HCV inh)
